Assay outcomes as filed in PubChem.
Hits are enriched below; roughly 9.3% of the tested compounds scored in any of these assays.
ELG1 genotox – qHTS screen for small molecules that induce genotoxicity in human embryonic kidney (HEK293T) cells expressing luciferase-tagged ELG1. 330,000 compounds, 1.3% hits. Potency, µM (series often up to 46 µM), inactives show at the top dose activity change, positive = activation, hits mostly activators. HEK293T ELG1-luciferase reporter, luminescence, 16 h; also: % of control where 0% means no effect; nearly all actives have a fitted effect of over 60% in size
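Cells (2,000/well) expressing the ELG1-luciferase fusion are dosed by pin tool and kept 16 hr at 37 °C, 5% CO2. Signal comes from ONE-Glo luciferase reagent after 30 min at room temperature.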
Rab9 prom act – qHTS Assay for Rab9 Promoter Activators. Huh7 Rab9 promoter-luciferase reporter, luminescence, 24 h. Potency, µM (doses to about 9.22 µM), for the others: top-dose activation, negative = inhibition, most hits filed as activators. 320,000 compounds, 2.8% hits. AID 485297, 2010; also: % of control where 0% means no effect; nearly all actives have a fitted effect of over 60% in size
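Rab9 promoter-driven luciferase in stably transfected Huh7 cells; 1500 cells/well rested 2 h, exposed to compound in DMSO for 24 h at 37 °C, 5% CO2. Luminescence read 10 min after adding luciferase reagent at ambient temperature.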
SMN2 splice up – qHTS Assay for Enhancers of SMN2 Splice Variant Expression | 210,000 compounds, 2.8% hits | Potency, µM (doses to about 46.1 µM), without a hit: top-dose activity change, positive = activation, actives largely listed as activators | HEK293 SMN2-luciferase splicing reporter, luminescence, 30-36 h | AID 1458, 2008; also: % of control where 0% means no effect; nearly all actives have a fitted effect of over 55% in size
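HEK293 cells carry an SMN2 […]–luciferase reporter in which exon 7 inclusion puts luciferase in frame. Cells were plated 10-12 h before compound addition, then incubated 30-36 h at 37C. ONE-Glo luminescence was read; sodium butyrate at 4.5 mM final served as control.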
ELG1 repair inh – qHTS screen for small molecules that inhibit ELG1-dependent DNA repair in human embryonic kidney (HEK293T) cells expressing luciferase-tagged ELG1 | HEK293T ELG1-luciferase reporter, luminescence, 16 h; DNA damage induced by 5-fluorouridine | Potency, µM (series often up to 46.1 µM), inactives show at the highest dose activity change, negative = inhibition, actives largely listed as inhibitors | 330,000 compounds, 2.3% hits; also: % is scaled to controls: 0 for no effect and ±100 for the full control effect; nearly all actives have a fitted effect of over 55% in size
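Cells (2,000 per well) received 5-fluorouridine plus test compound or DMSO and were incubated 16 hr at 37 °C, 5% CO2. Luciferase activity was read by luminescence 30 min after ONE-Glo addition; signal suppression marked inhibition of damage-induced ELG1 function.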
FLuc modulator – qHTS profiling assay for firefly luciferase inhibitor/activator using purifed enzyme and Km concentrations of substrates (counterscreen for miR-21 project) | Luciferin 4-monooxygenase (Photinus pyralis), P08659 | purified FLuc, Km substrates, luminescence inhibition | Potency, µM (highest dose often 57.5 µM), for the others: at the highest dose activity change, negative = inhibition, most hits filed as inhibitors | 360,000 compounds, 6.9% hits | AID 588342, 2011;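 also: plate controls were vehicle for no effect and reference inhibitor for full effect; nearly all actives have a fitted effect of over 55% in size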
Target sequence (P08659 whole entry, looked up): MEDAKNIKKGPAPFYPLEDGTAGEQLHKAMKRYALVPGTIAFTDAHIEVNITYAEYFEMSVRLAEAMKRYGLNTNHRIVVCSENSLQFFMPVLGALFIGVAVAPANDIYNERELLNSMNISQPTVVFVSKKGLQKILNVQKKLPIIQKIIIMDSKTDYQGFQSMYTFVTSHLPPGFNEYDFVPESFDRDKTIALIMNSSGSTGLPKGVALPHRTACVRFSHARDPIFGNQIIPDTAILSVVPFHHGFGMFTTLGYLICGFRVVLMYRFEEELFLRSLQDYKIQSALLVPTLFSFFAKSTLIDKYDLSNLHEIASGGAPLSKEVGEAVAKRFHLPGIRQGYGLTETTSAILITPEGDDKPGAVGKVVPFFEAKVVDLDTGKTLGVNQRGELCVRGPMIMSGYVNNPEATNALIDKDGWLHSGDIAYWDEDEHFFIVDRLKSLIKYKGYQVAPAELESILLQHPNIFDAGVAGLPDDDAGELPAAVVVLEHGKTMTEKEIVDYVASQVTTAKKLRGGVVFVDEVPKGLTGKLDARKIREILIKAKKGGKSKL
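Biochemical qHTS of compounds, final roughly 60 µM downward over six points, against 10 nM purified firefly luciferase using Km concentrations of substrates (10 uM D-luciferin, 10 uM ATP) in Tris acetate pH 7.5 buffer; luminescence output.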
NPC1 prom act – qHTS Assay for NPC1 Promoter Activators | Huh7 NPC1 promoter luciferase reporter, 24 h | Potency, µM (doses to about 9.22 µM), without a hit: at the highest dose activation, usual class: activators | AID 485313, 2010 | 320,000 compounds, 2.4% hits; also: % of control where 0% means no effect; nearly all actives have a fitted effect of over 60% in size
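Luciferase expression driven by the NPC1 promoter was measured in stably transfected Huh7 cells after a 24 h compound incubation, using a luciferase reagent and a luminescence read.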
* = called active by the depositor; ? = inconclusive; / = no result given; [ ] = another dose, or the depositor's remark. Calls follow the shape of the dose curve; as a rule, active = well fitted curve in the direction sought with a large enough effect; inconclusive = small, poorly fitted or top-dose-only effect, or another doubt; inactive = no such curve, though single readings can be large; an effect the other way counts as inactive or inconclusive. Potency is read from the fitted curve at half-maximal effect.

SMILES	ELG1 genotox	Rab9 prom act	SMN2 splice up	ELG1 repair inh	FLuc modulator	NPC1 prom act
CCN(CC)C(=O)CCCOc1ccc(Cl)cc1Cl	8.1%	?	-0.7%	?	?	3.16µM*
CCOC(=O)c1cccc(COC(=O)c2cccc(-c3nnc(-c4ccccc4)o3)c2)c1	?	1.26µM*	3.55µM*	?	10.7µM*	2µM*
O=C(OCc1nc2ccccc2s1)c1cccs1	/	/	?	/	2.69µM*	/
CCN(CC)c1ccc(N=Cc2ccc(N(CC)CC)cc2O)cc1	-16.3%	-2.0%	24.4%	-18.9%	-11.2%	5.9%
Cc1nnc(NC(=O)C2COc3ccccc3O2)s1 (configuration not stated)	?	?	27.8%	?	23.9µM*	?
CC1CCC2(CC1)NC(=O)N(CC(=O)N1CC(C)CC(C)C1)C2=O (configuration not stated)	0.5%	/	/	11.5%	/	/
COc1cccc(/C=C/C(=O)OCC(=O)NCc2ccco2)c1OC	2.6%	1.1%	18.8%	8.4%	-14.6%	1.2%
CO/N=C/CC(=O)c1ccc(-c2ccccc2)cc1	10.9%	12.4%	12.1%	?	?	-4.2%
CCOC(=O)c1ccccc1NC(=O)c1c2c(nc3ccccc13)C(=O)N(C1CCCCC1)C2	/	/	/	/	0.2%	/
Cc1ccc(S(=O)(=O)CC(=O)Nc2nc3ccccc3s2)cc1	-1.0%	2.4%	/	1.3%	-7.0%	-6.3%
O=C(CSc1ccc(-c2ccccc2)nn1)N1CCOCC1	?	17.7%	6.31µM*	?	-17.3%	17.4%
COc1cc(O)c2c(=O)cc(-c3ccc(OC)c(-c4c(O)cc(O)c5c(=O)cc(-c6ccc(O)cc6)oc45)c3)oc2c1	/	/	5.4%	/	/	/
O=[N+]([O-])c1cccnc1NCCNc1ncc(C(F)(F)F)cc1Cl	?	2.24µM*	12.6µM*	?	10.7µM*	3.55µM*
O=C(COc1ccccc1)OCc1cc2ccccc2[nH]c1=O	-7.1%	0.0%	-6.2%	?	21.3µM*	-1.3%
Cc1ccc(C(=O)OCC(=O)N2CCc3ccccc32)cc1	9.2%	?	-18.5%	?	6.01µM*	?
COCOc1ccccc1C(=O)/C=C/c1ccccc1	/	/	-1.1%	/	/	/
CCC1=NN2C(=N)/C(=C\c3cccn3-c3ccc(C)c(C)c3)C(=O)N=C2S1	-9.7%	-2.9%	3.2%	18.3µM*	?	0.7%
CS(=O)(=O)N1CCC(C(=O)NCc2ccccc2)CC1	3.4%	-2.5%	3.9%	2.3%	-0.3%	-7.7%
CCc1noc(C)c1C(=O)Nc1nc(-c2ccccc2)c(C(C)=O)s1	-2.4%	-8.5%	/	?	15.1µM*	-0.8%
COc1ccc(/C=C2\SC(=S)N(CCCC(=O)Nc3cc(C)on3)C2=O)cc1OC	19.3%	-10.8%	/	7.3µM*	0.9%	-6.7%
O=C(O)CCC/C=C\CC1C2CCC(O2)C1CNNC(=O)Nc1ccccc1 (configuration not stated)	/	/	20.4%	/	/	/
O=C1CC(/C=C/c2ccccc2)=Nc2ccccc2N1	?	0.891µM*	-4.6%	?	2.69µM*	2µM*
COc1ccc(-c2ncc(CN3CCC(CO)(Cc4cccc(OC)c4)CC3)cn2)cc1	-8.8%	-2.5%	/	?	?	-7.3%
CCOC(=O)c1sc(NC(=O)c2ccco2)nc1C	?	?	7.8%	?	10.7µM*	27.7%
O=C(CSc1cccc[n+]1[O-])Nc1cc2c(cc1Cl)C(=O)c1ccccc1C2=O	15.8%	?	11.2µM*	?	10.7µM*	?
SMILES	ELG1 genotox	Rab9 prom act	SMN2 splice up	ELG1 repair inh	FLuc modulator	NPC1 prom act
CCOc1ccc(NC(=O)c2ccc(N3CC4CC(C3)c3cccc(=O)n3C4)c(NC(=O)CCN3CCOCC3)c2)cc1 (configuration not stated)	1.0%	-0.2%	/	7.3µM*	3.1%	2.1%
COc1ccc(N/C=C(/C(C)=O)c2ccccc2)cc1	?	-8.9%	-15.6%	20.9%	0.3%	-0.3%
CC(=O)c1cccc(NC(=S)NC(=O)c2ccc(Cl)cc2)c1	?	?	15.8µM*	?	13.5µM*	?
O=C(O)c1cc(-c2ccccc2)nc2ccccc12	3.3%	0.7%	-20.0%	11.9%	23.9µM*	1.2%
O=C(N/N=C/c1cccc(Oc2ccccc2)c1)c1cccc(O)c1	15.4%	-2.8%	/	17.8%	16.9µM*	0.9%
Cc1ccc(OC(C)C(=O)Nc2ccncc2)cc1C (configuration not stated)	-9.5%	3.6%	/	?	-3.1%	-6.4%
COc1ccc(/C=C/C(=O)Nc2ccc(OC)nc2)cc1	2.3%	-1.9%	-9.8%	-4.4%	7.57µM*	6.4%
COc1cc(CNC(=O)CCn2nc(C)c3c(C)n(-c4ccccc4)nc3c2=O)cc(OC)c1OC	4.4%	-4.5%	/	14.3%	2.2%	-0.2%
Nc1ncnc(NCc2ccccc2)c1[N+](=O)[O-]	-9.8%	-5.5%	-9.1%	10.3µM*	3.5%	0.9%
Cc1onc(-c2c(Cl)cccc2Cl)c1C(=O)N=S(C)(=O)c1ccccc1 (configuration not stated)	-5.1%	-8.2%	/	-2.5%	4.8%	0.7%
CC(C)(C)C(=O)O/N=C(\N)COc1cccc(Cl)c1	8.4%	-1.1%	/	6.6%	16.9µM*	3.5%
N/C(=N\OC(=O)c1ccc(Cl)c(Cl)c1)c1cccnc1	11.1%	10.1%	-3.4%	?	8.49µM*	13.0%
CCOc1nc(NCCO)nc(Nc2ccccc2F)n1	17.2%	-3.6%	15.2%	11.0%	-1.7%	1.5%
Oc1oc(C=Nc2ccc(F)cc2F)c2ccccc12	-0.5%	0.8%	25.2%	13.5%	5.1%	-1.0%
N#C/C(=C\c1ccc(-c2cc(Cl)ccc2Cl)o1)C(=O)Nc1cccc2ncccc12	/	-17.0%[46.1 µM]	/	/	/	-5.0%[46.1 µM]
Cc1ccc(C)c(NC(=S)N2CCC(NC(=O)C3CCCCC3)CC2)c1	-9.4%	-1.2%	/	6.1%	1.6%	0.9%
COc1ccc(OCc2nc3c4c(-c5ccccc5)c(-c5ccccc5)oc4ncn3n2)cc1	/	/	-4.8%	/	-5.3%	/
